Compound activity as filed in PubChem.
Tau fluor cs: Counterscreen qHTS for Inhibitors of Tau Fibril Formation, Fluorescence Polarization; tau K18 P301L Alexa594 fluorescence, heparin fibrillization; Potency, µM (titrated, usually from 57.7 µM), inactives show top-dose activity change, negative = decrease; hit rate 0.93% among 280,000; further: potency means the concentration at half of the fitted maximal effect; nearly all actives have a fitted effect of over 55% in size
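Human K18 P301L tau (15 uM unlabeled plus 0.24 uM Alexa 594-labeled, final) in 100 mM sodium acetate pH 7 was mixed with compound and 20 uM heparin and incubated 6 hr at 37 C.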
Tau fibril FP: qHTS for Inhibitors of Tau Fibril Formation, Fluorescence Polarization | Microtubule-associated protein tau (Homo sapiens), P10636 | K18 P301L tau heparin fibrillization, Alexa594 FP, 6 h | Potency, µM (doses to about 57.7 µM), for inactives: at the top dose activity, negative = inhibition, hits mostly inhibitors | hit rate 0.39% among 280,000 | AID 1468, 2008; further: potency means the concentration at half of the fitted maximal effect; nearly all actives have a fitted effect of over 55% in size
Target sequence (P10636 561-689 P618L limits assumed): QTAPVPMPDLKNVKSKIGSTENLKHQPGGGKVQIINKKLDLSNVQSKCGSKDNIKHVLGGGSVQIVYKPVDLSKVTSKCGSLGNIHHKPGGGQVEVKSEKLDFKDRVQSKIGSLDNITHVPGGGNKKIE
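Human tau K18 […] P301L fragment, 15 uM unlabeled plus 0.24 uM Alexa 594-labeled tau (final), with compound and 20 uM heparin in 100 mM sodium acetate pH 7; 6 hr at 37 C, then Alexa 594 FP read.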
Tau ThT inhib: qHTS for Inhibitors of Tau Fibril Formation, Thioflavin T Binding | recombinant tau K18 P301L (four-repeat tau fragment), heparin-induced fibrillization, ThT fluorescence | hit rate 2.1% among 270,000 | Microtubule-associated protein tau (Homo sapiens), P10636 | AID 1460, 2008 | Potency, µM (series often up to 57.4 µM), for inactives: at the top dose activity, negative = inhibition, most hits filed as inhibitors; further: potency means the concentration at half of the fitted maximal effect; nearly all actives have a fitted effect of over 55% in size
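K18 P301L tau (15 uM + 0.24 uM Alexa 594-tagged), heparin 20 uM, NaOAc pH 7, 6 h 37 C; ThT 30 uM, 1 h RT, ex 450/em 510 nm.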
Coupling enz: qHTS Assay for Inhibitors of Fructose-1,6-bisphosphate Aldolase from Giardia Lamblia: Coupling assay counterscreen; hit rate 0.67% among 290,000; coupling enzyme system counterscreen, AmpLite Red fluorescence; AID 2472, 2010; activity change, negative = inhibition, % at 58.2 µM, hits read low; in the data active means activity change below about -30%
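Activity here indicates interference with the coupling reaction, not aldolase inhibition. Compounds at 57.5 uM final met coupling enzymes for 10 min at RT; substrate and AmpLite Red detection followed, with a 525/598 nm fluorescence read after 20 min.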
Starred values were filed as active, the others as inactive; ? = inconclusive; · = not tested or not shown; [ ] = dose if it differs, or a comment. Hits are enriched below; roughly 2.7% of the tested compounds scored in any of these assays. Unless noted, the call rests on the fitted dose curve; in most records, active means well fitted curve in the direction sought with a large enough effect; inconclusive means small, poorly fitted or top-dose-only effect, or another doubt; inactive means no such curve, though single readings can be large; an effect the other way counts as inactive or inconclusive. On the % scale 0 is the no-effect control and ±100 the full control effect.

SMILES | Tau fluor cs | Tau fibril FP | Tau ThT inhib | Coupling enz
COC(=O)c1n[nH]n(-c2ccccc2)c1=O | -11% | -10% | -8% | ·
COc1ccc2c(c1)Sc1ccccc1N2 | 10µM*[quencher] | -11% | 10µM* | -3
CS(=O)(=O)c1ncc(Cl)c(C(=O)Nc2ccc(N3CCOCC3)cc2)n1 | ? | ? | 3.2µM* | -3
COc1ccc(C2C=C(Nc3ccccc3)C(=O)N2c2ccccc2)cc1OC (stereo not drawn) | -25% | ? | 13µM* | 0
CCN(CC)S(=O)(=O)c1nnc(NC(=O)COc2ccc(Cl)cc2)s1 | ? | -5% | ? | ·
COc1cccc(N2CCN(c3ncnc4c3[nH]c3ccc(F)cc34)CC2C)c1 (stereo not drawn) | 18µM*[quencher] | ? | ? | 1
Cc1ccc(N=Nc2c(N)[nH]n3c(=O)c4c(nc23)CCCC4)cc1 | -13% | 2% | 1.4µM* | -4
CCCCCCCCCCCCCCCC(=O)NCCCC(=O)O | -16% | -2% | -18% | 3
N#CCCCS(=O)(=O)c1nc2ccccc2s1 | -6% | 2% | -10% | 1
CC1(C)C=C2C(=NN(c3ccccc3)C(N)=C2C#N)CO1 | · | · | · | -62*
CCCCOc1ccc(C(=O)Nc2cccc(-c3nc4cccnc4s3)c2)cc1 | -3% | -6% | 9% | ·
Cn1c(SCC(=O)N2CCOCC2)ncc(C(=O)Nc2ccc(F)cc2)c1=O | -2% | -3% | ? | ·
C=CC[n+]1ccc(/C=C2\C=Cc3cc(C)ccc3N2CC)c2ccccc21 | -18% | 32µM* | 3.2µM* | -18
Cc1c(Cl)cccc1NC(=O)C(=O)NCCc1csc(-c2cccc(F)c2)n1 | -15% | -8% | -9% | ·
COC(=O)C1=C(C(=O)OC)[C@@H]2Nc3ccccc3[C@@]23C[C@@H](C(=O)OC)N(S(=O)(=O)c2ccc(Br)cc2)C3=N1 | -18%[11.6 µM] | 1%[11.6 µM] | -2%[11.5 µM] | 2
S=C(Nc1ccc2nc(-c3ccccn3)c(-c3ccccn3)nc2c1)N1CCCCC1 | 7%[2.34 µM] | 7%[2.34 µM] | 4% | -2
S=c1[nH]nc(-c2cc3c(s2)-c2ccccc2CC3)o1 | ? | 13% | 13µM* | 9
Cc1ccc(-c2c3c([nH]c(=S)c2C#N)CCCC3)o1 | -15% | ? | 22µM* | -18
Cc1ccc(NS(=O)(=O)c2ccccc2Cl)c2c1CC(C)(C)O2 | -18% | -3% | -17% | ·
CC(C)(C)NC(=O)/C(=C/c1ccco1)c1ccccc1 | -2% | -5% | -9% | 2
CCOC(=O)N1CCc2c(sc3c2c(=O)n(Cc2ccccc2)c(=O)n3CC(=O)Nc2c(C)cccc2C)C1 | -10% | -10% | -8% | ·
Nc1[nH]n2c(=O)cc(-c3ccccc3)nc2c1N=Nc1ccc(S(N)(=O)=O)cc1 | ? | 3% | 2.2µM* | 6
CNc1ccccc(C(=O)/C=C/c2ccccc2OC)c1=O | ? | ? | 16µM* | -30*
CC1=NN(c2ccccc2)C(=O)/C1=C\c1cc(C)n(-c2ccccc2)c1C | -26% | -4% | 7.9µM* | 1
CCOc1ccc(C(=O)c2ccc(O)c(O)c2O)cc1 | ? | ? | 22µM* | -3
SMILES | Tau fluor cs | Tau fibril FP | Tau ThT inhib | Coupling enz
COc1ccc(OC)c(NC(=O)Cn2c(=O)n(-c3ccc(Cl)cc3)c(=O)c3c(C)c(C)sc32)c1 | -17% | -16% | 5% | ·
CCN(CC)S(=O)(=O)c1ccc(C(=O)NCCSc2c(-c3ccc(C)cc3)[nH]c3ccccc23)cc1 | 3.2µM*[quencher] | -1% | -4% | ·
O=[N+]([O-])c1ccc(-c2nc3ccc([N+](=O)[O-])cc3[nH]2)cc1 | ? | ? | 2.8µM* | -16
CCOC(=O)c1cccc(NC(=O)c2oc3c(c2C)-c2[nH]ncc2CC3)c1 | -20% | -16% | -15% | ·
Cc1cc(NS(=O)(=O)c2ccc(C(C)C)cc2)no1 | · | · | · | 3
Cn1cc(CNCc2cn[nH]c2-c2ccc(F)cc2)c(-c2ccc3c(c2)OCCO3)n1 | -8% | -6% | -7% | 2
Cc1ccc(C(=O)Nc2ccccc2C(=O)OCc2cc(=O)n3nc(C4CC4)sc3n2)cc1 | 9% | 1% | 8% | ·
